Results as given in PubChem BioAssay (NCI).
Compounds without any hit were thinned out: in the full panel of roughly 83,000, 20% have a hit.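 Results are percent growth after 48 hours of single-concentration exposure. 100 means growth as in untreated cells, lower positive values show inhibition; negative values down to -100 show cell death.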 Activity calls are given as the source filed them. The calls were made as follows: active = growth percent below 10; inactive = the rest.

What was measured:
Assay in all cases: NCI-60 one-dose screen, 48 h (100 = growth as untreated, 0 = no growth, -100 = all killed)
Conditions in all cases: 10 µM unless noted
[1] = tested on: SK-MEL-2 melanoma
[2] = tested on: EKVX NSCLC
[3] = tested on: SN12C renal
[4] = tested on: UO-31 renal
[5] = tested on: TK-10 renal
[6] = tested on: ACHN renal
[7] = tested on: CAKI-1 renal
[8] = tested on: A498 renal
[9] = tested on: CCRF-CEM leukemia
[10] = tested on: MOLT-4 leukemia

Measured: growth

CCCCS(=O)(=O)Oc1ccc(-c2nc(C)c(C(=O)OCC)s2)cc1C=O
inactive: [1] 97.2% | [2] 92.1% | [3] 57.1% | [4] 57.7% | [5] 68.8% | [6] 62.7% | [7] 63.7% | [8] 77.5% | [9] 15.3% | [10] 32.1%

O=C(O)c1ccc(CO)o1
inactive: [1] 92.3% | [2] 105% | [3] 104% | [4] 97.7% | [5] 103% | [6] 105% | [7] 102% | [8] 114% | [9] 106% | [10] 100%

Cc1cc(C)on1
inactive: [1] 99.6% | [2] 99.2% | [3] 99.6% | [4] 84.5% | [5] 103% | [6] 104% | [7] 98.4% | [8] 121% | [9] 96% | [10] 92.3%

C=C1C(=O)O[C@H]2[C@H]1CC/C(Cn1cc(CNCCc3c[nH]c4ccccc34)nn1)=C\CC[C@@]1(C)O[C@@H]21
inactive: [1] 61.4% | [2] 97.2% | [3] 95% | [4] 80.7% | [5] 94.9% | [6] 87.4% | [7] 91.3% | [8] 103% | [9] 16.4% | [10] 77.6%

Cc1nc(Nc2ccccn2)sc1C(=O)/C=C/c1ccc(Br)cc1
inactive: [1] 97.7% | [2] 60.4% | [3] 78.8% | [4] 49.7% | [5] 127% | [6] 75.2% | [7] 53.4% | [9] 31.1% | [10] 80%

COC(=O)Nc1nc2ccc(C(=O)C3CC3)cc2[nH]1
inactive: [1] 27.9% | [2] 32.7% | [3] 19.7% | [5] 35.5% | [6] 37.1% | [7] 27.1%
active: [4] 6.33% | [8] 6.47% | [9] -22.3% | [10] -16%

Cc1c2c(cn1Cc1ccccc1)CCc1cn(C)nc1-2
inactive: [1] 114% | [2] 73.2% | [3] 87% | [4] 68.6% | [5] 107% | [6] 80.3% | [7] 58.8% | [8] 97.5% | [9] 74.4% | [10] 69.7%

O[C@H]1CO[C@H]2[C@@H]1OC[C@@H]2Oc1ccc(Nc2ccnc(Nc3ccc(O[C@H]4CO[C@H]5[C@@H]4OC[C@@H]5O)c(Cl)c3)n2)cc1Cl
inactive: [2] 25.2% | [5] 28.5% | [6] 20.3% | [7] 27.3% | [8] 22.7%
active: [1] 4.23% | [3] -2.74% | [4] 6.06% | [9] 7.39% | [10] 5.65%

CCOC(=O)c1nnn(-c2ccccc2)c1C1=CN(C)CCC1
inactive: [1] 103% | [2] 99% | [3] 106% | [4] 82% | [5] 96.6% | [6] 100% | [7] 97.8% | [8] 101% | [9] 109% | [10] 97.3%

C/C(=N\NC(=O)Cn1c(-c2ccc(S(C)(=O)=O)cc2)nc2cc(Cl)ccc21)c1ccc(Cl)cc1
inactive: [1] 91.1% | [2] 76.6% | [3] 84% | [4] 62.7% | [5] 101% | [6] 85.8% | [7] 74% | [8] 89.8% | [9] 76.2% | [10] 61.5%

O=C(NCc1cn(Cc2cccc(Oc3ccccc3)c2)nn1)c1cccnc1NCc1ccc(Cl)cc1
inactive: [1] 13.9% | [2] 30.7% | [3] 40.9% | [4] 30.5% | [5] 62.2% | [6] 41.9% | [7] 32.2% | [10] 14.6%
active: [8] -4.32%

CC(C)n1nc(C#Cc2cccc3cc(-c4cccc(C(F)(F)F)c4)ncc23)c2c(N)ncnc21
inactive: [1] 42.8% | [2] 93.6% | [3] 86.1% | [4] 82% | [5] 85.1% | [6] 68.7% | [7] 86.8% | [8] 83.5% | [9] 39.5% | [10] 43.2%

C/C(=N\NC(N)=S)c1nc2ccc(Cl)cc2[nH]1
inactive: [1] 32.1% | [2] 63.3% | [3] 48.5% | [4] 41.9% | [5] 33.9% | [6] 19.6% | [7] 26.9% | [8] 53.3% | [9] 32.8% | [10] 30.4%

CC(C)CCC[C@@H](C)[C@H]1CCC2C3=CCn4c(=O)ccc(=O)n4C3CC[C@@]21C (some centres undefined)
active: [1] -57.4% | [2] -82.2% | [3] -97.7% | [4] -88.5% | [5] -83.1% | [6] -95.1% | [7] -91.6% | [8] -94.8% | [9] -2.44% | [10] -23.6%

CN(CCCCCCCCNc1ccnc2ccccc12)Cc1ccc(-c2ccc(-c3ccc(C#N)cc3)s2)cc1
inactive: [8] 50.2%
active: [1] -63.9% | [2] -14.3% | [3] -78% | [4] -92.4% | [5] -50.1% | [6] -93.6% | [7] -86.5% | [9] -11.3% | [10] -32.9%

O=C(NCOC(O)C(Cl)(Cl)Cl)NCOC(O)C(Cl)(Cl)Cl (centres undefined)
inactive: [1] 89.7% | [2] 107% | [3] 97.8% | [4] 78.4% | [5] 100% | [6] 92.8% | [7] 95.9% | [8] 77.1% | [9] 105% | [10] 98.9%

CN(C)c1cnccn1
inactive: [1] 85.4% | [2] 104% | [3] 88.6% | [4] 84.2% | [5] 145% | [6] 87.1% | [7] 95.6% | [8] 95.7% | [9] 60.6% | [10] 93.7%

CC(=O)Nc1ccc(C(=O)/C=C/c2ccccc2)cc1
inactive: [1] 78.2% | [2] 95.2% | [3] 77.2% | [4] 51.8% | [5] 82.1% | [6] 94.6% | [7] 88.2% | [8] 74% | [9] 95.1% | [10] 81.6%

CCCN1CCN(c2ccc3nc(-c4ccc5nc(-c6cc(OC)c(OC)c(OC)c6)[nH]c5c4)[nH]c3c2)CC1
inactive: [1] 70.9% | [2] 109% | [3] 85.4% | [4] 86.5% | [5] 125% | [6] 96.4% | [7] 105% | [9] 41.2% | [10] 62.6%

COc1ccc(CN2C(=O)/C(=C\c3cc(OC)c(OC)c(OC)c3)c3ccccc32)cc1
inactive: [3] 12.8% | [5] 25.2% | [8] 52.7%
active: [1] -41% | [2] 5.9% | [4] 5.84% | [6] -59.5% | [7] -53.9% | [9] 5.62% | [10] 1.82%

CC1(C)N=C(N)N=C(N)N1c1ccc(Cl)c(Cl)c1
inactive: [1] 64.6% | [2] 52.5% | [3] 27.1% | [4] 48.3% | [5] 48.5% | [6] 28.4% | [7] 60.8% | [8] 99.1% | [9] 32% | [10] 34.6%

Clc1ccc(/C=N\N=c2\scc(-c3ccc(Cl)cc3)n2/N=C/c2ccc(Cl)cc2)cc1
inactive: [1] 91.4% | [2] 109% | [3] 102% | [4] 95.7% | [5] 92.5% | [6] 106% | [7] 107% | [8] 92.1% | [9] 97% | [10] 91.7%

CCc1nc2ccccc2[nH]1
inactive: [1] 127% | [2] 112% | [3] 95.6% | [4] 80.1% | [5] 118% | [6] 108% | [7] 109% | [8] 96.1% | [9] 98.8% | [10] 97.5%

CN(C)S(=O)(=O)n1cnc([C@@H]2[C@@H]3C(=O)OC[C@@H]3C[C@]23N=CN(Cc2ccccc2)C3=O)c1
inactive: [1] 176% | [2] 111% | [3] 104% | [4] 92.1% | [5] 112% | [6] 102% | [7] 97.3% | [8] 99.5% | [9] 125% | [10] 20.7%

CC(=O)c1cc2c(o1)C(=O)c1ccccc1C2=O
active: [1] -69.4% | [2] -81% | [3] -81.2% | [4] -98.1% | [5] -96.4% | [6] -98.3% | [7] -98.4% | [9] -74.8% | [10] -43%

Cc1ccc2c(n1)C(=O)C(Oc1ccc(F)cc1)=CC2=O
inactive: [1] 110% | [2] 103% | [3] 100% | [4] 93.9% | [5] 101% | [7] 99.1% | [9] 40.2% | [10] 66.2%
active: [6] 9.92%

O=C1Nc2ccccc2/C1=N/N=C/c1ccsc1
inactive: [1] 107% | [2] 90.9% | [3] 95.3% | [4] 74.8% | [5] 137% | [6] 102% | [7] 92% | [9] 101% | [10] 103%
